# Reference: the supplement of paper PMC10037445
# Where “and” joins values, the source holds several entries; their conditions need not be identical. Identical values can stand only once. The full ranking holds about 2,900 compounds; the median of “NF-kB SEAP reporter activity, fold change vs agonist alone” is about 0.99, and the highest 2% start at about 2.6. This is one part of a sample in which the highest values are shown more often than they occur.
# Experiments:
# RAW-Dual [1] = assay: NF-kB SEAP reporter activity, fold change vs agonist alone; cytotoxicity flag (confluency mask): not cytotoxic; higher = enhanced NF-kB activity
# How it was run: (§1)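 Cytotoxic wells were those whose IncuCyte confluency was below 70% of agonist controls in both mask sets. The cells were RAW-Dual macrophages at 50,000 cells/well in DMEM on 384-well plates, dosed with 50 nL of library stock by pin tool, stimulated with a PRR agonist 1 h later, and kept at 37 °C, 5% CO2 for 20 hours. IRF and NF-κB reporter activity, as fold change over agonist-alone wells, came from supernatant read by QuantiLuc luminescence and QuantiBlue absorbance, respectively.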
# RAW-Dual [2] = assay: NF-kB SEAP reporter activity, fold change vs agonist alone; higher = enhanced NF-kB activity; settings: library stock concentration (final ~1000-fold dilution): 10 mM
# How it was run: as §1
# RAW-Dual [3] = assay: NF-kB SEAP reporter activity, fold change vs agonist alone; cytotoxicity flag (confluency mask): cytotoxic (confluency <70% of control); higher = enhanced NF-kB activity
# How it was run: as §1
# [4] = agonist: ODN 1826 (TLR9) 0.5 ug/mL
# [5] = agonist: Pam2CSK4 (TLR2/6) 0.1 ug/mL
# [6] = agonist: Pam3CSK4 (TLR2/1) 0.1 ug/mL
# [7] = cytotoxicity flag (confluency mask): not cytotoxic, agonist: Imiquimod (TLR7) […]
# [8] = cytotoxicity flag (confluency mask): not cytotoxic, agonist: MPLA (TLR4) […]
compound,measurement,setting,value
CCN(C)S(=O)(=O)Nc1ccc(F)c(C(=O)c2c[nH]c3ncc(-c4cnc(C5CC5)nc4)cc23)c1F (library stock concentration (final ~1000-fold dilution): 10 mM),NF-kB SEAP reporter activity,RAW-Dual [1]; agonist: LPS (TLR4) 0.1 ug/mL,3.3
same,NF-kB SEAP reporter activity,RAW-Dual [1]; [4],1.55
same,NF-kB SEAP reporter activity,RAW-Dual [1]; [5],0.469
same,NF-kB SEAP reporter activity,RAW-Dual [1]; [6],0.764
O=C(O)c1ccc(-c2c[nH]c3ncc(-c4ccccc4)cc23)cc1C1CCCC1,NF-kB SEAP reporter activity,RAW-Dual [2]; [7],0.374
same,NF-kB SEAP reporter activity,RAW-Dual [2]; [8],1.16
CCNC(=O)Nc1ccc(-c2nc3c(c(N4CCOCC4C)n2)CCN(C2COC2)C3)cc1 (stereo not given) (library stock concentration (final ~1000-fold dilution): 10 mM),NF-kB SEAP reporter activity,RAW-Dual [1]; agonist: LPS (TLR4) 0.1 ug/mL,0.974
same,NF-kB SEAP reporter activity,RAW-Dual [1]; [4],0.705
same,NF-kB SEAP reporter activity,RAW-Dual [1]; [5],0.395
same,NF-kB SEAP reporter activity,RAW-Dual [1]; [6],0.411
COc1ccc(F)c(F)c1C(=O)c1cnc(NC2CCN(S(C)(=O)=O)CC2)nc1N,NF-kB SEAP reporter activity,RAW-Dual [2]; [7],0.977
same,NF-kB SEAP reporter activity,RAW-Dual [2]; [8],0.905
CCCS(=O)(=O)Nc1ccc(F)c(C(=O)c2c[nH]c3ncc(Cl)cc23)c1F,NF-kB SEAP reporter activity,RAW-Dual [2]; [7],0.891
same,NF-kB SEAP reporter activity,RAW-Dual [2]; [8],1.34
CCCS(=O)(=O)Nc1ccc(F)c(C(=O)c2c[nH]c3ncc(-c4ccc(Cl)cc4)cc23)c1F,NF-kB SEAP reporter activity,RAW-Dual [2]; [7],1.1
same,NF-kB SEAP reporter activity,RAW-Dual [2]; [8],1.3
CCCS(=O)(=O)Nc1ccc(F)c(C(=O)c2c[nH]c3ncc(-c4ccc(Cl)cc4)cc23)c1F (library stock concentration (final ~1000-fold dilution): 10 mM),NF-kB SEAP reporter activity,RAW-Dual [1]; agonist: LPS (TLR4) 0.1 ug/mL,0.99
same,NF-kB SEAP reporter activity,RAW-Dual [1]; [4],0.941
same,NF-kB SEAP reporter activity,RAW-Dual [1]; [5],0.4
same,NF-kB SEAP reporter activity,RAW-Dual [1]; [6],0.411
O=C(c1c(F)ccc(NS(=O)(=O)N2CCC(F)C2)c1F)c1c[nH]c2ncc(-c3cnc(C4CC4)nc3)cc12 (stereo not given) (library stock concentration (final ~1000-fold dilution): 10 mM),NF-kB SEAP reporter activity,RAW-Dual [1]; agonist: LPS (TLR4) 0.1 ug/mL,3.62
same,NF-kB SEAP reporter activity,RAW-Dual [1]; [4],1.42
same,NF-kB SEAP reporter activity,RAW-Dual [1]; [5],0.526
same,NF-kB SEAP reporter activity,RAW-Dual [1]; [6],0.5
CCCS(=O)(=O)Nc1ccc(F)c(C(=O)c2c[nH]c3ncc(Cl)cc23)c1F (library stock concentration (final ~1000-fold dilution): 10 mM),NF-kB SEAP reporter activity,RAW-Dual [1]; agonist: LPS (TLR4) 0.1 ug/mL,1.48
same,NF-kB SEAP reporter activity,RAW-Dual [1]; [4],0.781
same,NF-kB SEAP reporter activity,RAW-Dual [1]; [5],0.389
same,NF-kB SEAP reporter activity,RAW-Dual [1]; [6],0.505
O=C(O)c1ccc(-c2c[nH]c3ncc(-c4ccccc4)cc23)cc1C1CCCC1 (library stock concentration (final ~1000-fold dilution): 10 mM),NF-kB SEAP reporter activity,RAW-Dual [1]; agonist: LPS (TLR4) 0.1 ug/mL,1.15
same,NF-kB SEAP reporter activity,RAW-Dual [1]; [4],0.388
same,NF-kB SEAP reporter activity,RAW-Dual [1]; [5],0.646
same,NF-kB SEAP reporter activity,RAW-Dual [1]; [6],0.497
CCN(C)S(=O)(=O)Nc1ccc(F)c(C(=O)c2c[nH]c3ncc(-c4cnc(C5CC5)nc4)cc23)c1F,NF-kB SEAP reporter activity,RAW-Dual [2]; [7],1.24
same,NF-kB SEAP reporter activity,RAW-Dual [2]; [8],1.62
COc1ccc(F)c(F)c1C(=O)c1cnc(NC2CCN(S(C)(=O)=O)CC2)nc1N (library stock concentration (final ~1000-fold dilution): 10 mM),NF-kB SEAP reporter activity,RAW-Dual [1]; agonist: LPS (TLR4) 0.1 ug/mL,0.194
same,NF-kB SEAP reporter activity,RAW-Dual [1]; [4],0.985
same,NF-kB SEAP reporter activity,RAW-Dual [1]; [5],0.0957
same,NF-kB SEAP reporter activity,RAW-Dual [1]; [6],1.16
O=C(c1c(F)ccc(NS(=O)(=O)N2CCC(F)C2)c1F)c1c[nH]c2ncc(-c3cnc(C4CC4)nc3)cc12 (stereo not given),NF-kB SEAP reporter activity,RAW-Dual [2]; [7],1.12
same,NF-kB SEAP reporter activity,RAW-Dual [2]; [8],1.52
CCNC(=O)Nc1ccc(-c2nc3c(c(N4CCOCC4C)n2)CCN(C2COC2)C3)cc1 (stereo not given),NF-kB SEAP reporter activity,RAW-Dual [2]; [7],0.771
same,NF-kB SEAP reporter activity,RAW-Dual [2]; [8],1.23
Cc1nc(NC(=O)N2CCCC2C(N)=O)sc1-c1csc(C(C)(C)C)n1 (stereo not given),NF-kB SEAP reporter activity,RAW-Dual [2]; [7],1.01
same,NF-kB SEAP reporter activity,RAW-Dual [2]; [8],0.941
Cc1nc(NC(=O)N2CCCC2C(N)=O)sc1-c1csc(C(C)(C)C)n1 (stereo not given) (library stock concentration (final ~1000-fold dilution): 10 mM),NF-kB SEAP reporter activity,RAW-Dual [1]; agonist: LPS (TLR4) 0.1 ug/mL,0.881
same,NF-kB SEAP reporter activity,RAW-Dual [1]; [4],1.41
same,NF-kB SEAP reporter activity,RAW-Dual [1]; [5],1.32
same,NF-kB SEAP reporter activity,RAW-Dual [1]; [6],1
CC(C)N(CCCNC(=O)Nc1ccc(C(C)(C)C)cc1)CC1OC(n2ccc3c(N)ncnc32)C(O)C1O (stereo not given) (library stock concentration (final ~1000-fold dilution): 10 mM),NF-kB SEAP reporter activity,RAW-Dual [1]; agonist: LPS (TLR4) 0.1 ug/mL,0.953
same,NF-kB SEAP reporter activity,RAW-Dual [1]; [4],1.05
same,NF-kB SEAP reporter activity,RAW-Dual [1]; [5],0.991
same,NF-kB SEAP reporter activity,RAW-Dual [1]; [6],1.14
CC(C)N(CCCNC(=O)Nc1ccc(C(C)(C)C)cc1)CC1OC(n2ccc3c(N)ncnc32)C(O)C1O (stereo not given),NF-kB SEAP reporter activity,RAW-Dual [2]; [7],1.02
same,NF-kB SEAP reporter activity,RAW-Dual [2]; [8],0.984
C=C(C)C1CCC2(C(=O)O)CCC3(C)C(CCC4C5(C)CCC(O)C(C)(C)C5CCC43C)C12 (stereo not given),NF-kB SEAP reporter activity,RAW-Dual [2]; [7],1.04
same,NF-kB SEAP reporter activity,RAW-Dual [2]; [8],1.1
C=C(C)C1CCC2(C(=O)O)CCC3(C)C(CCC4C5(C)CCC(O)C(C)(C)C5CCC43C)C12 (stereo not given) (library stock concentration (final ~1000-fold dilution): 10 mM),NF-kB SEAP reporter activity,RAW-Dual [1]; agonist: LPS (TLR4) 0.1 ug/mL,1.45
same,NF-kB SEAP reporter activity,RAW-Dual [1]; [4],0.913
same,NF-kB SEAP reporter activity,RAW-Dual [1]; [5],0.832
same,NF-kB SEAP reporter activity,RAW-Dual [1]; [6],1.14
O=C(NCCCNc1nc(Nc2cccc(CN3CCOCC3)c2)ncc1C1CC1)C1CCC1 (library stock concentration (final ~1000-fold dilution): 10 mM),NF-kB SEAP reporter activity,RAW-Dual [1]; agonist: LPS (TLR4) 0.1 ug/mL,2.49 and 3.77
same,NF-kB SEAP reporter activity,RAW-Dual [1]; [4],0.595 and 0.333
same,NF-kB SEAP reporter activity,RAW-Dual [1]; [5],2.26 and 2.33
same,NF-kB SEAP reporter activity,RAW-Dual [1]; [6],4.25 and 3.71
O=C(NCCCNc1nc(Nc2cccc(NC(=O)N3CCCC3)c2)ncc1I)c1cccs1 (library stock concentration (final ~1000-fold dilution): 10 mM),NF-kB SEAP reporter activity,RAW-Dual [3]; agonist: LPS (TLR4) 0.1 ug/mL,0.329 and 0.35
same,NF-kB SEAP reporter activity,RAW-Dual [3]; [4],0.729 and 1.48
same,NF-kB SEAP reporter activity,RAW-Dual [3]; [5],0.0917 and 0.128
same,NF-kB SEAP reporter activity,RAW-Dual [3]; [6],0.252 and 0.376
CN1CCc2cc(Nc3ncc(C4CC4)c(NCCCNC(=O)C4CCC4)n3)ccc2C1 (library stock concentration (final ~1000-fold dilution): 10 mM),NF-kB SEAP reporter activity,RAW-Dual [3]; agonist: LPS (TLR4) 0.1 ug/mL,0.23
same,NF-kB SEAP reporter activity,RAW-Dual [3]; [4],0.207
same,NF-kB SEAP reporter activity,RAW-Dual [3]; [5],0.0969
same,NF-kB SEAP reporter activity,RAW-Dual [3]; [6],0.211
CN1CCc2cc(Nc3ncc(C4CC4)c(NCCCNC(=O)C4CCC4)n3)ccc2C1,NF-kB SEAP reporter activity,"RAW-Dual [2]; cytotoxicity flag (confluency mask): cytotoxic (confluency <70% of control), agonist: Imiquimod (TLR7) […]",0.243
same,NF-kB SEAP reporter activity,"RAW-Dual [2]; cytotoxicity flag (confluency mask): cytotoxic (confluency <70% of control), agonist: MPLA (TLR4) […]",0.288
O=c1[nH]cnc2ccccc12,NF-kB SEAP reporter activity,RAW-Dual [2]; [7],0.847
same,NF-kB SEAP reporter activity,RAW-Dual [2]; [8],0.983
CC(C)(C)c1[nH]cnc1C=c1[nH]c(=O)c(=Cc2ccccc2)[nH]c1=O (library stock concentration (final ~1000-fold dilution): 10 mM),NF-kB SEAP reporter activity,RAW-Dual [1]; agonist: LPS (TLR4) 0.1 ug/mL,6.1
same,NF-kB SEAP reporter activity,RAW-Dual [1]; [4],3.37
same,NF-kB SEAP reporter activity,RAW-Dual [1]; [5],2.02
same,NF-kB SEAP reporter activity,RAW-Dual [1]; [6],2.3
